The text below walks through data of PubChem BioAssay (NCATS).

Records with an inconclusive call do not appear. The source made the active and inactive calls. The call rests on the fitted dose curve; in most records, active means well fitted curve in the direction sought with a large enough effect; inconclusive means small, poorly fitted or top-dose-only effect, or another doubt; inactive means no such curve, though single readings can be large; an effect the other way counts as inactive or inconclusive.

The target of assay [1] is Cytochrome P450 2C19 (Homo sapiens) (UniProt P33261). In words: qHTS for inhibitors of CYP2C19 against the NCATS DSHEA and TCM libraries (AID 1919974).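 Further: luminescence from luciferin released by CYP2C19 oxidation of a pro-luciferin substrate; potency means the concentration at half of the fitted maximal effect.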 The settings on record: CYP2C19 enzyme inhibition, luminescence qHTS. The gist of the method:
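Read-out is luminescence after P450-Glo detection (30 min, RT). Before that: 15 min compound–enzyme preincubation, then 30-45 min reaction with 1x NADPH regeneration solution, substrate concentration isoform-specific.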

Assay [2] in a line: KB-3-1 P-gp reporter qHTS against the NCATS DSHEA and TCM libraries (AID 1919975). Further: 0% is about no effect. The settings on record: KB-3-1 parental cells, CellTiter-Glo luminescence viability, 72 h; series mostly up to 44.5 µM. The gist of the method: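 72 h exposure of KB-3-1 cells (DMEM, 10% FBS) to DSHEA/TCM samples, concentration-response; cell viability measured as CellTiter-Glo luminescence after 30 min at room temperature.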
For orientation: qHTS replaces the single test concentration by a dilution series.

Assay [3] has as its target Cytochrome P450 1A2 (Homo sapiens) (UniProt P05177). In words: qHTS for inhibitors of CYPIA2 against the NCATS DSHEA and TCM libraries (AID 1919976). Further: potency means the concentration at half of the fitted maximal effect. The settings on record: recombinant CYP1A2 enzyme activity, luminescence; series mostly up to 63.1 µM. The gist of the method:
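CYP1A2 + luciferin substrate, 100 mM KPO4-type buffer; cmpd 15 min RT; 1x NADPH regen, 30-45 min RT dark; detection reagent 30 min RT; luminescence. Minus-enzyme wells as background; furafylline intraplate control.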

Assay [4] can be described thus: KB-8-5-11 P-gp reporter qHTS against the NCATS DSHEA and TCM libraries (AID 1919977). Further: 0% is about no effect. The settings on record: KB-8-5-11 cells; series mostly up to 26.1 µM. The essentials:
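Cells were seeded, allowed ~4 h to attach, dosed by pin tool (substance titrations), incubated ~72 h at 37C, then lysed with CellTiter-Glo for 30 min at room temperature before luminescence reading.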

Assay [5] is described as follows: qHTS Counterscreen for compound interference against the NCATS DSHEA and TCM libraries (AID 1919978). Further: % of control where 0% means no effect. The settings on record: firefly luciferase detection reagent interference, luminescence. The gist of the method:
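Read-out is luminescence after 30 min at RT with luciferin detection reagent. Before that, compounds (19.5 nM to 39.8 uM final) sat 15 min at RT with 1 uM D-luciferin or 100 mM potassium phosphate buffer. PTC124 served as intraplate control.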

A short description of assay [6]: Dual reporter qHTS for agonist of Pregnane X Receptor (hPXR) against the NCATS DSHEA and TCM libraries: Fluorescence readout (AID 1920058). Further: 0% is about no effect. The settings on record: PXR dual reporter cells; series mostly up to 68.2 µM. The gist of the method: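 HepG2 hPXR-Luc, 2000 cells/well, 5 h attach; cpds ~24 h, 37 °C/5% CO2; CellTiter-Fluor 1 h; fluor. Ex/Em 405/540 nm = viability.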

Cytochrome P450 2C19 (Homo sapiens), sequence (P33261 whole entry, looked up, canonical isoform): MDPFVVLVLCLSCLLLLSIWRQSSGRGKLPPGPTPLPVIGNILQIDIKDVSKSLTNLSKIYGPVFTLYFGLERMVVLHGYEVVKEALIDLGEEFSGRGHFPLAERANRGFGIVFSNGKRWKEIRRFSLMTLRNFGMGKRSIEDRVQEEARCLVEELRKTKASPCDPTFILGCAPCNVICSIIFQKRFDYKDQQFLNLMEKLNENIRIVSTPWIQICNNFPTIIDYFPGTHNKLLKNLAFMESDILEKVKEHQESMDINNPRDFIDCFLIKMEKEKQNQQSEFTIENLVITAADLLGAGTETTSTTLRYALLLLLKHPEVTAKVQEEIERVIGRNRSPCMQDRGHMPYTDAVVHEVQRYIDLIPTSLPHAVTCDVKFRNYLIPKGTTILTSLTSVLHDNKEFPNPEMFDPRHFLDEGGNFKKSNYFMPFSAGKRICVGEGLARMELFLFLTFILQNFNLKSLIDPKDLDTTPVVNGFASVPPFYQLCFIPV
Cytochrome P450 1A2 (Homo sapiens), sequence (P05177 whole entry, looked up): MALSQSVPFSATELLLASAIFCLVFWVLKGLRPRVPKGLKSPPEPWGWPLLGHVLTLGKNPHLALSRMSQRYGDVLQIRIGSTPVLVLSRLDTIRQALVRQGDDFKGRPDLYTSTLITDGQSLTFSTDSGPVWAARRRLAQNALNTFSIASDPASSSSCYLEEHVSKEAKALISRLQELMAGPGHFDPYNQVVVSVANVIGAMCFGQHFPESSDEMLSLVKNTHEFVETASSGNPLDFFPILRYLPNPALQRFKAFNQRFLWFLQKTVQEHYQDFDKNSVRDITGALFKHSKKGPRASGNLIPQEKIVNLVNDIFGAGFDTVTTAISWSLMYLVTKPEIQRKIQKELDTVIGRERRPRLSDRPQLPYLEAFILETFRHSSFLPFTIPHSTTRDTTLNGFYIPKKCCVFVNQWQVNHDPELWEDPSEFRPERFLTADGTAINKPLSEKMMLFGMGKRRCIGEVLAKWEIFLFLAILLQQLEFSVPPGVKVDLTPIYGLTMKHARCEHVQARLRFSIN

For `C=C(CO)C(=O)O[C@H]1CC(=C)[C@@H]2C[C@H](O)C(=C)[C@@H]2[C@H]2OC(=O)C(=C)[C@@H]21`, the values for the Potency in assay [1] and in assay [3] were 2.24 µM (active) and 2.51 µM (active), respectively. Besides, the result in assay [2], in assay [4] and in assay [6] was inactive. Further, the max response in assay [5] was -4.75% (inactive).
